Values joined by “and” are separate entries in the source; they are usually repeats but may differ in a detail not shown here. Equal entries are not always repeated. The campaign covered roughly 260,000 compounds. About 1,500 (0.58%) were called active. Roughly 5% stayed inconclusive and do not appear here. The list is a sample of the results. Entries with a potency or affinity are not part of this list. Values without a mark were called inactive.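 The calls were made as follows: active = inhibition above a set limit at one or more doses, reproduced on every date tested; inconclusive = results disagree between test dates, or hit never tested in dose response; inactive = the rest.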

The target of this test is Virion infectivity factor (Human immunodeficiency virus type 1 group M subtype B (isolate BH10)) + Virion infectivity factor (Human immunodeficiency virus type 1 group M subtype B (isolate BRU/LAI)) + Virion infectivity factor (Human immunodeficiency virus type 1 group M subtype B (isolate PCV12)) + Virion infectivity factor (Human immunodeficiency virus type 1 group M subtype B (isolate HXB2)) + DNA dC->dU-editing enzyme APOBEC-3G (Homo sapiens) (UniProt P69720+P69721+P69722+P69723+Q9HC16). In words: HIV-1 Vif–A3G interaction blockers – biochemical, TR-FRET, GST-Vif 1-94, biotin-A3G peptide, dose response retest, primary screen (AID 1117319).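 Also: Vif residues 1-94 fused to GST binding biotinylated APOBEC3G peptide 110-148; 0% = full assay without inhibitor and 100% = GST in place of GST-Vif.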 To be noted: TR-FRET GST-Vif / biotin-A3G peptide binding; stronger effect = higher value.
With `COCCn1nnnc1C(c1cc2cc(C)ccc2[nH]c1=O)N1CCc2ccccc21` (stereo not given), the inhibition is 17%.
With `Cc1cc(NC(=O)CSc2nnc(Cc3cccn3C)n2CCc2ccccc2)no1` the figure was 24.2%; with `CC1(C)Cc2cccc(OCC(=O)OCc3nnc(-c4ccccc4)o3)c2O1`, -2.78%.
With `CC(/C=N/NC(=O)Cc1cccs1)=C\c1ccco1` the figure was 12.2%; with `C/C(=N\NC(=O)Cc1cccn1C)c1ccco1`, 20.2%; with `CC(=O)Nc1ccc2c(c1)nc(C)n2-c1ccccc1`, -9.18%.
In the case of `O=C1CC(c2ccc(O)cc2)Oc2cc(O)cc(O)c21` (stereo not given), the inhibition was 10.3%.
With `O=C1C[C@@H](c2ccc(O)cc2)Oc2cc(O)cc(O)c21` the figure was 2.93%.
With `Cc1n[nH]c(C)c1S(=O)(=O)N(C)Cc1ccco1` the figure was 0%.
With `Cc1noc(C)c1COc1ccc(C(=O)OCC(=O)N2CC(=O)Nc3ccccc32)cc1` the figure was 2.4%.
`CCC(=O)c1ccc(OCC(=O)OCC(=O)N2c3ccccc3NC(=O)C2(C)C)cc1`: the inhibition is 0.69%.
With `CS(=O)(=O)N(CC(=O)N1CCCCCC1)c1ccc2c(c1)OCCO2` the figure was 0.11%.
With `CCC(=O)Nc1nc2ccc([N+](=O)[O-])cc2s1` the figure was 1.71%; with `COc1ccc(C)cc1NC(=O)NCc1ccc(F)cc1`, 7.92%; with `COc1ccc(OC)c(NC(=O)NCc2cccnc2)c1`, -1.39%.
With `O=C(CCNC(=O)c1ccc(Cl)cc1)NCc1ccccc1Cl` the figure was -1.5%; with `COc1cccc(-c2c3c([nH]c(=O)c2C#N)CCc2cc(OC)ccc2-3)c1`, -2.14%.
For `CCCCN1CC(COCc2ccccc2)Oc2cc(Br)ccc2S1(=O)=O` (stereo not given), the inhibition was -3.27%.
With `CCC(C(=O)OCC(=O)Nc1ccc(C(N)=O)cc1)c1ccccc1` (stereo not given) the figure was -11.4%; with `CCC(C(=O)OCC(=O)Nc1ccc(F)cc1)c1ccccc1` (stereo not given), 11.7%.
With `CCSc1nnc(NC(=O)[C@@H](NC(=O)c2ccccc2F)C(C)C)s1` the figure was -8.51%; with `Cc1c(Cl)ccc2c1NC(=O)[C@]21[C@@H]2C(=O)N(Cc3ccccc3)C(=O)[C@@H]2[C@@H]2CCCN21`, 2.38%.
With `Cc1cc(Cl)c2c(c1)[C@]1(C(=O)N2)[C@@H]2C(=O)N(Cc3ccccc3)C(=O)[C@@H]2[C@@H]2CCCN21` the figure was 28.3%.
Consider `O=C(Cc1n[nH]c(=O)c2ccccc12)OCC(=O)c1ccc(F)c(F)c1`, for which the inhibition is -13.4%.
With `Cc1cc(NC(=O)Nc2ccc(F)cc2F)n(C)n1` the figure was -0.16%.
As to `C#CCN(C[C@H]1[C@H](OC(=O)Nc2c(C)noc2C)[C@H](OC(=O)Nc2c(C)noc2C)C[C@@H](C(=O)OC)[C@H]1C(=O)OC)S(=O)(=O)c1ccc(C)cc1`, the inhibition was 1.23%.
With `COc1ccccc1C(=O)N(CCN(C)C)c1nc2cc(C)cc(C)c2s1` the figure was -1.26%.
With `Cc1nc(NC(=O)COC(=O)/C=C/c2ccco2)c(Cl)cc1Cl` the figure was 20.2%.
With `Cc1c(Cl)cnc(NC(=O)COC(=O)/C=C/c2ccco2)c1Cl` the figure was 19.7%; with `CCC1CCCCN1C(=O)CSc1nnc(N)s1` (stereo not given), -4.63%.
As for `O=C(NCC(c1ccco1)N1CCc2ccccc2C1)c1ccc(F)cc1` (stereo not given), the inhibition was -9.45%.
With `O=C(/C=C/c1ccco1)NCCc1ccccc1` the figure was 0.33%; with `COc1ccc(CCNC(=O)/C=C/C(=O)O)cc1`, 14.3%; with `CC1(C)Cc2nc3sc(C(=O)NCCCO)c(N)c3cc2CS1`, -0.06%.
With `CCC1(C)Cc2nc3sc(C(=O)O)c(N)c3cc2CO1` (stereo not given) the figure was 32.8%; with `COc1ccc(-c2ccc3c(c2)C2CC3CCN2C(=O)C(C)(C)C)cc1` (stereo not given), -6.26%; with `COc1ccc(Cc2nnc(SCC(=O)NC(C)c3ccccc3)o2)cc1` (stereo not given), 8.9%.
For `CCOC(=O)C1(CC)NC(c2ccco2)C2C(=O)N(CC)C(=O)C21` (stereo not given), the inhibition is 0.75%.
With `CCOC(=O)C1(C)NC(c2ccco2)C2C(=O)N(C)C(=O)C21` (stereo not given) the figure was 2.73%.
With `CCOc1ccccc1NC(=O)c1cc2ccccc2oc1=O` the figure was 5.96%; with `O=c1[nH][nH]cc1C=Nc1ccccc1O`, 1.21%.
With `O=C(Nc1ccccc1)c1ccccc1N=Cc1ccccc1O` the figure was -0.3%; with `Cc1cccc(NC(=O)Cn2cnc3c(oc4ccccc43)c2=O)c1`, 4.28%.
On to `CCCCn1c(SCC(N)=O)nnc1-c1ccco1`, for which the inhibition was 3.37%.
With `c1ccc(OCCCCN2CCOCC2)cc1` the figure was 16.5%; with `CCOC(=O)N1CC=C2C(C#N)=C(N)C(C#N)(C#N)[C@H](c3ccsc3)[C@H]2C1`, 9.32%.
With `CC(C)(C)OC(=O)N1CC=C2C(C#N)=C(N)C(C#N)(C#N)C(c3cccs3)C2C1` (stereo not given) the figure was 5.47%; with `CC1CCN(c2nnc(NC(=O)Cn3c(=O)oc4ccccc43)s2)CC1`, 4.48%.
With `COC(=O)c1c(S(=O)(=O)N2CCOCC2)c(C)n(C)c1C`, the inhibition is 2.63%.
With `Cc1cn([C@H]2C[C@H](O)[C@@H](CNCc3ccccc3)O2)c(=O)[nH]c1=O` the figure was -4.57%; with `CC1CN(C(=O)c2ccn(C)n2)CC(C)O1` (stereo not given), -6.54%; with `O=C(CN1CCN(Cc2ccccc2)CC1)N/N=C\C=C/c1ccco1`, 29.4%.
`O=C1CS/C(=N/N=C/c2ccco2)N1Cc1ccc(F)cc1`: the inhibition is 10.9%.
With `CC(c1ccccc1)C1CC(=O)N(Cc2ccco2)C1=O` (stereo not given), the inhibition is 1.07%.
With `O=C1c2ccccc2C(=O)N1Cc1ccco1` the figure was 6.23%.
With `CC1S/C(=N/N=C/c2ccco2)N(Cc2ccc(F)cc2)C1=O` (stereo not given) the figure was 2.84%; with `CC1S/C(=N/N=C/c2ccco2)N(Cc2ccccc2)C1=O` (stereo not given), 4.75%.
As for `O=C(CN1C(=O)C(=O)N(Cc2ccco2)C1=O)NC1CCCCC1`, the inhibition was 10.2%.
With `O=C1C2C3CCC(C3)C2C(=O)N1Cc1ccco1` (stereo not given) the figure was -17.6%.
With `O=c1cc(NCCc2ccccc2)c2ccccc2o1` the figure was -9.21%.
With `Cc1ccc(OCCNC(=O)CNC(=O)c2ccccc2Cl)cc1` the figure was -0.63%; with `Cc1cc(C)c(S(=O)(=O)N2CCCC(C(=O)NCCC3=CCCCC3)C2)c(C)c1` (stereo not given), 9.17%.
Turning to `O=C(N=C1SC2CS(=O)(=O)CC2N1Cc1ccccc1)C1CC1` (stereo not given), the inhibition is -2.49%.
For `COc1ccc(CNc2nc(NCc3ccc(OC)c(OC)c3)n(C(=O)c3cccs3)n2)cc1OC`, the inhibition is 13.3%.
With `CC(C)N(Cc1nccn1C)C(=O)CC1C(=O)NCCN1Cc1ccc(F)c(F)c1` (stereo not given) the figure was -8.55%.
With `COc1ccc(CN2CCNC(=O)C2CC(=O)N(Cc2nccn2C)C(C)C)c(OC)c1` (stereo not given) the figure was -0.6%; with `Cc1ccc(SCCOCCN2CCc3ccccc3C2)cc1`, -8.65%; with `C/C(Cl)=C/Cc1c(C)[nH]c2ccc(C)cc2c1=O`, -1.26%.
With `COc1ccc(C(=O)N(C)C(C)c2nccs2)cc1OC1CCN(C(C)=O)CC1` (stereo not given) the figure was -6.6%; with `CC1(C)CC2(CC(c3ccccc3)c3ccc(O)cc3O2)NC(=S)N1` (stereo not given), 0.62%.
Turning to `CC1(C)CC2(CC(c3ccccc3F)c3cc(Cl)c(O)cc3O2)NC(=S)N1` (stereo not given), the inhibition was 0.09%.
With `Cc1cc(C)c(C(=O)NC2CC(C)(C)Cc3c2cnn3-c2ccccc2)o1` (stereo not given) the figure was 1.78%; with `O=[N+]([O-])c1ccc(/C=N/Nc2nc(N3CCCCCC3)nc(N3CCCCCC3)n2)o1`, 10.1%.
With `O=[N+]([O-])c1ccc(-c2ccc(/C=N/Nc3nc(N4CCCC4)nc(N4CCCC4)n3)o2)cc1` the figure was -1.43%.
With `COC(=O)C1=C(CS(=O)(=O)c2ccc(Cl)cc2)NC(=O)NC1c1ccc(O)cc1` (stereo not given) the figure was 9.59%; with `CC(C)N(C(=O)CSc1nnc(-c2cc3ccccc3cc2O)n1Cc1ccco1)C(C)C`, 9.68%.
As for `CC(=O)c1cccc(NC(=O)c2ccoc2C)c1`, the inhibition is 7.62%.
Consider `CC1(C)N=C(c2ccccc2)C(=O)N1`, for which the inhibition is 1.67%.
Regarding `CC(C)[C@H](NC(=O)c1ccco1)C(=O)OCC(=O)c1ccc2c(c1)NC(=O)CO2`, the inhibition is 30.8%.
With `COc1cc(C(=O)NNC(=S)NC(=O)c2ccc(F)cc2)cc(OC)c1OC` the figure was 13.5%.
With `CCN(CC)CCn1c2ccccc2c2nc3ccccc3nc21` the figure was -1.16%; with `CCc1cc2c(=O)c(-c3nc4ccccc4n3C)c(C)oc2c(CN(CC)CC)c1O`, -0.78%; with `CC1=CN2C(=N)/C(=C/c3ccco3)C(=O)N=C2S1`, 14.9%.
As to `CC1=CN2C(=N)/C(=C/c3ccc(Sc4ccc(C)cc4)o3)C(=O)N=C2S1`, the inhibition is -0.88%.
With `O=C(Nc1cccc2c1[nH]c1ccccc12)C(F)(F)F` the figure was -2.08%; with `COc1cc2[nH]c3c(Cl)ncnc3c2cc1OC`, -0.29%.
With `COc1ccc2c([N+](=O)[O-])c(Cl)[nH]c2c1` the figure was 21.2%.
With `COc1ccc(C)cc1S(=O)(=O)NCC(c1ccco1)N1CCc2ccccc2C1` (stereo not given) the figure was -3.21%.
Regarding `COc1cccc(C2C(C#N)=C(N)OC3=C2C(=O)CCC3)c1OC(=O)c1ccco1` (stereo not given), the inhibition is 22.1%.
With `N#CC1=C(N)OC2=C(C(=O)CC(c3ccco3)C2)C1c1ccc(OCc2c(F)cccc2Cl)cc1` (stereo not given) the figure was 13.6% and 14.7%.
With `Cc1ccc(NC(=O)C(C)Sc2nc(-c3ccccc3)cc(=O)[nH]2)cc1` (stereo not given) the figure was -0.75%; with `O=C1C=C(c2ccccc2)C(c2ccccc2)C1` (stereo not given), 0.24%.
With `COc1ccc(N2CCN(C(=O)COc3ccc4ccccc4c3)CC2)cc1` the figure was 2.55%; with `Cc1onc(-c2ccccc2Cl)c1C(=O)N1CCCC1`, -6.38%.
Consider `COc1ccc(S(=O)(=O)N2CCN(C(=O)c3c(-c4ccccc4)noc3C)CC2)cc1`, for which the inhibition is 0.45%.
With `COc1ccc(N2CCN(C(=O)COC(=O)c3c(-c4ccccc4)noc3C)CC2)cc1` the figure was -5.58%.
With `Cc1onc(-c2ccccc2Cl)c1C(=O)N1CCN(c2ccccc2)CC1` the figure was -3.16%.
With `COc1ccc(C(=O)N2CCN(c3cccc(Cl)c3)CC2)cc1` the figure was -2.36%; with `COc1ccc(N2CCN(C(=O)c3ccc(C)cc3Cl)CC2)cc1`, 6.52%; with `O=C(COc1ccccc1)N1CCN(c2ccccc2)CC1`, 10.3%.
